# Test results: PubChem BioAssay (NCATS)
# Inconclusive results are not listed. Where a call stands in place of a potency, no number is given. Active and inactive are the calls of the source. The call rests on the fitted dose curve; in most records, active means well fitted inhibition curve with a large enough effect; inconclusive means small, poorly fitted or top-dose-only effect; inactive means no such curve, though single readings can be large or run the other way.
# Target: Rap guanine nucleotide exchange factor 3 (Homo sapiens) (UniProt O95398)
# Experiment: Confirmatory qHTS for antagonist of cAMP-regulated guanine nucleotide exchange factor 3 (EPAC1) (AID 1645880); further: nearly all actives have a fitted effect of over 55% in size
# Details: EPAC1 Rap1B-BODIPY-GDP exchange, fluorescence; activity, negative = inhibition: at 115 µM (top of the series)
# Source text: Assay Provider (PI): Xiaodong Cheng Ph.D. The University of Texas Medical Branch, […], TX MLPCN Grant: NS066510 In multi-cellular eukaryotic organisms, the effects of cAMP are transduced by two ubiquitously-expressed intracellular cAMP receptors, the classic protein kinase A/cAMP-dependent protein kinase (PKA/cAPK) and the more recently discovered exchange protein directly activated by cAMP/cAMP-regulated guanine nucleotide exchange factor (EPAC/cAMP-GEF). Both PKA and EPAC are ubiquitously expressed in all tissues, and an increase in intracellular cAMP levels will lead to the activation of both PKA and EPAC. Therefore, careful dissections of the individual role and relative contribution of EPAC and PKA within the overall cAMP signaling in various model systems are critical for further elucidating the mechanism of cAMP signaling. To date no EPAC-specific antagonists and agonist, as well as isoform-specific agonists have been reported, and developing EPAC-specific pharmacological probes to determine the physiological functions that EPAC play in the overall cAMP-mediated signaling remains a major challenge within the research field. Furthermore, identified regulators of EPAC may lead to new mechanism-based therapeutic strategies specifically targeting the EPAC / cAMP-signaling components as EPAC has been implicated to play important roles in major human pathological conditions such as diabetes, heart disease, and cancer. This qHTS will be used to screen the Molecular Libraries Small Molecule Repository (MLSMR) as a concentration-titration series using the NCGC unique quantitative screening (qHTS) platform to find activators for EPAC1. In addition, this assay will also be used as a counterscreen for the EPAC2 qHTS. This fluorescent based assay is developed and validated for EPAC1 that measures exchange using EPAC effector Rap1 complex with BODIPY-GDP, a GDP analog with a tethered fluorophores. Activators are identified by monitoring the change in fluorescence signal as the exchanged free BODIPY-GDP has a reduced fluorescence compared to Rap1-bound BODIPY-GDP. Increase in signal (activation) is the desired outcome for the EPAC1 agonist while no activity in this assay is desired for the EPAC2 agonist counterscreen. Reference: [1] de Rooij, J., Zwartkruis, F. J., Verheijen, M. H., Cool, R. H., Nijman, S. M., Wittinghofer, A., and Bos, J.L. (1998) Nature 396, 474-477. Kawasaki, H., Springett, G. M., Mochizuki, N., Toki, S., Nakaya, M., Matsuda, M., Housman, D. E., and Graybiel, A. M. (1998) Science 282, 2275-2279.
# Briefly, three uL of reagents (100 nM EPAC1, 250 nM RAP1B-BODIPY-GDP, 50 uM GDP) were dispensed into a 1536-well Greiner black solid-bottom medium binding assay plate. Controls and test compounds (23 nL) were transferred to the plate via a Kalypsys pin tool equipped with a 1536-pin array. The plates were centrifuged at 1,000 rpm for 15 seconds followed by 5 minute incubation at room temperature. The assay plates were read at 5 minute intervals for 30 minutes in the ViewLux plate reader using 480nm excitation and 540nm emission filters. The results were normalized to the […] positive control ATA and DMSO.
# Potency means the concentration at half of the fitted maximal effect.
# Chain of Rap guanine nucleotide exchange factor 3 (Homo sapiens) (O95398 whole entry, looked up): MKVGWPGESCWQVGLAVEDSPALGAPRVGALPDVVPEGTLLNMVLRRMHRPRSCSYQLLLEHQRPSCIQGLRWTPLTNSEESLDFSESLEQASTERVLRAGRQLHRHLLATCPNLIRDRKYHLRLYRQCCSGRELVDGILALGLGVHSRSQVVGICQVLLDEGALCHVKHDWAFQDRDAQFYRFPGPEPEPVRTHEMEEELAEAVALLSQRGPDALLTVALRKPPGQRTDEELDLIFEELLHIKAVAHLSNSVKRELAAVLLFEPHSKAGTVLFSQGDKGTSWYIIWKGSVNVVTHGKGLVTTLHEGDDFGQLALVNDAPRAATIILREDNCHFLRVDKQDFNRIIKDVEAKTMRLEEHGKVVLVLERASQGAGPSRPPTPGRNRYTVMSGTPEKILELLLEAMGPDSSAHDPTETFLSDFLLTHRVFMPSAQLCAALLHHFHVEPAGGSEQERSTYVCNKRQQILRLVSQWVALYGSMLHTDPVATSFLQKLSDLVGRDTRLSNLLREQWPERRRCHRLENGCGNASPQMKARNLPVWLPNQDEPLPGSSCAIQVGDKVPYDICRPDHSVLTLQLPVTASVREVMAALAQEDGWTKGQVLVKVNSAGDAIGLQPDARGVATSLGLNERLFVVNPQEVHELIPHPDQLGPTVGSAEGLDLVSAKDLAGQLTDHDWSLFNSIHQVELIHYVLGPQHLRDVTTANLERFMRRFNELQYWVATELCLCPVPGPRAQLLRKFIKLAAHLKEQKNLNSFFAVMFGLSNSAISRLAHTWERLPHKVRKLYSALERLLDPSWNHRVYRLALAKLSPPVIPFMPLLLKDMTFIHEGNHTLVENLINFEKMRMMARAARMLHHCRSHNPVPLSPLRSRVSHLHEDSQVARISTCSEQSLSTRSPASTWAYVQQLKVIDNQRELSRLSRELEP
SMILES,Potency,"activity, negative = inhibition"
CCOc1cc(-c2ccc(OC(=O)c3ccc(OC)cc3)c(OC)c2)cc(=O)c2c(C)oc(C)c12,75.7 µM (active),–
CC1CCN(C2(O)C(=O)Nc3ccc(Br)cc32)CC1 (stereo not given),inactive,–
O=C1c2cccc3c(N4CCCCC4)ccc(c23)C(=O)N1c1ccc(O)cc1,inactive,–
CCOC(=O)C1=C(C)NC(SC)=C(C#N)C1CC(C)C (stereo not given),inactive,–
CNc1snc(C)c1C(=O)OCC(=O)Nc1ccc(C)cc1F,inactive,–
O=CN(c1ccccc1)c1ccc2ccccc2c1,inactive,–
CSc1ccccc1C(=O)Nc1ccc(C)cc1C,inactive,–
O=C(NCc1ccc(F)cc1)C(c1cccnc1)N(C(=O)c1csnn1)c1ccccc1 (stereo not given),inactive,–
Cc1cc(/C=C2\SC(=S)N(Cc3ccco3)C2=O)c(C)n1-c1cccnc1,inactive,–
c1ccc(CNc2c(-c3cccc(SC4CCCCC4)c3)nc3ccccn23)cc1,inactive,–
COC(=O)c1cc(NC(=O)c2ccccc2)c(=O)oc1C/C=N\OCc1ccc(Cl)cc1Cl,inactive,–
Cc1cccc(N2CCN(S(=O)(=O)c3ccc4c(c3)CCN4C(=O)CCC(=O)O)CC2C)c1 (stereo not given),47.8 µM (active),–
COc1ccc(Cl)cc1NC(=O)CN(C)Cc1ccc(OC)c(OC)c1,inactive,–
CN1/C(=C/C=C/c2n(C)c3cc([N+](=O)[O-])c([N+](=O)[O-])cc3[n+]2C)C(C)(C)c2ccccc21,30.1 µM (active),–
CC(OC(=O)/C(C#N)=C/c1ccc(N(C)C)cc1)C(=O)N(C)c1ccccc1 (stereo not given),inactive,–
CCCc1cc2c(-c3ccccc3)cc(=O)oc2cc1OCc1ccc(C(=O)O)o1,75.7 µM (active),–
N#CC(C#N)=C1C=C2C=C(N3CCOCC3)CCC2CC1 (stereo not given),inactive,–
N#CC1=C2N=C(N)c3c(sc4c3CCCCC4)N2C2=C(C(=O)CCC2)C1c1ccccc1 (stereo not given),inactive,–
Cc1ccc(CNC(=O)c2cccc3c2C(=O)c2ccc(N4CCC(C)CC4)cc2S3(=O)=O)cc1,inactive,–
COc1ccc(CCNc2oc(-c3ccc(C)cc3)nc2C#N)cc1OC,inactive,–

SMILES,Potency,"activity, negative = inhibition"
CCC(Oc1ccccc1)C(=O)Nc1ccccc1N1CCCCC1 (stereo not given),inactive,–
COc1cc2nc(N3CCNCC3)nc(N)c2cc1OC,inactive,–
O=C(OCCN1C(=O)c2cccc3c(N4CCOCC4)ccc(c23)C1=O)c1ccc(Cl)cc1Cl,inactive,–
COc1ccc(-c2ccc(C(=O)NCCN3CCOCC3)c3occc23)c(C)c1,inactive,–
CCOC(=O)N/N=C/c1ccc(OCCSc2ccc(Cl)cc2)c(OC)c1,–,-73.5% (active)
COc1ccc(-n2c(SCC(=O)Nc3ccccc3OC)nc(O)cc2=O)cc1,inactive,–
O=C(COC(=O)COc1ccc(Cl)cc1Cl)NC1CCCC1,inactive,–
Cc1ccc([N+](=O)[O-])cc1NC(=O)CN(C1CCCCC1)S(=O)(=O)c1ccc(Cl)cc1,inactive,–
CCOC(=O)C1CCCN(c2c(C(=O)c3ccccc3)cnc3ccc(OC)cc23)C1 (stereo not given),inactive,–
O=C(O)c1cnn(-c2nc(-c3ccc(Cl)c(Cl)c3)cs2)c1C(F)(F)F,75.7 µM (active),–
Oc1c(C(c2ccccc2)N2CCN(c3ccccc3)CC2)sc2nc(-c3ccco3)nn12 (stereo not given),inactive,–
CCC1SC2=NC(C)=C(C(=O)OC)C(c3cccs3)N2C1=O (stereo not given),inactive,–
O=C(CCCN1C(=O)/C(=C/c2ccccc2)SC1=S)Nc1ccccc1O,inactive,–
N=C(N)c1ccc(N=Nc2c(O)ccc3c2[nH]c2ccccc23)cc1,56.2 µM (active),–
Cc1cc(C(=O)Nc2ccon2)c(C)o1,inactive,–
O=C1/C(=C/c2ccc(O)c(O)c2)SC(=S)N1Nc1ccccc1,16.9 µM (active),–
CC(C)=CCc1c(O)cc(O)c2c1O[C@H](c1ccccc1)CC2=O,inactive,–
CCC(=O)OC1CC(C)N(C(=O)c2ccccc2)c2ccc(C)cc21 (stereo not given),inactive,–
Nc1ncc(Br)cc1S(=O)(=O)Nc1cc(C(F)(F)F)cc(C(F)(F)F)c1,75.7 µM (active),–
Cc1c2ccccc2nc2c(F)c(NCCO)c(F)c(F)c12,inactive,–
